Shown are actives, neighbours in structure and some others; about 4.5% of the full set was active somewhere.
hcDAF-12 act: H. contortus DAF-12 nuclear receptor activators, primary screen, cell-based, luminescence, HEK293, lit1-tk-luc reporter. HEK293 hcDAF-12 lit1-tk-luc reporter; 0% DMSO, 100% Δ7-dafachronic acid. activation, % at 6.8 µM. 1.4% of 370,000 active. AID 652067, 2013;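 active = activation above the mean of all tested compounds plus 3 SD, cut at about 5.5% in these data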
DAX1 inh-1: DAX1 (NR0B1) inhibitors, primary screen, cell-based, HEK293, Gal4-DAX1, luciferase luminescence; Nuclear receptor subfamily 0 group B member 1 (Homo sapiens), P51843; HEK293 Gal4-DAX1 luciferase reporter; inhibition, % at 6.75 µM; 0.99% of 340,000 active; AID 504766, 2011;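 active = inhibition above the mean over all tested compounds plus 3 SD, cut at about 4.2% in these data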;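 note: inhibition shows as a rise in luminescence from relieved DAX1 repression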
GAA850 FXN act: FXN promoter activators, primary screen, cell-based, luciferase luminescence, HEK293 lucGAA850; HEK293 lucGAA850 FXN promoter luciferase reporter, 24 h; percent of 10 µM SAHA response; activation, % at 6 µM; 0.56% of 360,000 active;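 active = activation above the average of all compounds screened plus 3 SD, cutoff fixed separately per campaign, cut at about 7.5% in these data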
ssDAF12 agonist: S. stercoralis DAF-12 nuclear receptor activators, primary screen, cell-based, luminescence, HEK293, GRIP1 co-expression, lit1-tk-luc | Nuclear hormone receptor DAF-12 (Strongyloides stercoralis) | HEK293 ssDAF-12/GRIP1 lit1-tk-luc reporter; % of 3 µM dafachronic acid response | activation, % at 6.8 µM | 1% of 370,000 active | AID 652126, 2013;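 active = activation above the mean over all tested compounds plus 3 SD, cut at about 0.9% in these data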
hgDAF12 agonist: H. glycines DAF-12 receptor agonists, primary screen, cell-based, luminescence, HEK293, GAL4 fusion, UAS-luciferase. 1.8% of 370,000 active. HEK293 GAL4-hgDAF12 UAS-luciferase reporter, agonist luminescence; normalized to butyrate control. activation, % at 6.8 µM. AID 687014, 2013;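 active = activation above a cutoff set at the mean of all screened compounds plus 3 SD, cut at about 10% in these data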
DAX1 inh-2: DAX1 (NR0B1) inhibitors on StAR promoter, primary screen, cell-based, luminescence, SF-1 (NR5A1), full-length DAX-1; HEK293T StAR-luciferase reporter, SF-1/DAX-1 repression relief; inhibition, % at 6.8 µM; 1.1% of 370,000 active; AID 652010, 2013;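 active = inhibition above the mean over all tested compounds plus 3 SD, cut at about 3.6% in these data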;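 note: higher inhibition means more luminescence from relief of DAX-1 repression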
LXRb hcDAF ctr: LXR agonists, Gal4 luciferase reporter, confirmation, counter-screen for hcDAF-12 agonist project, cell-based, luminescence, HEK293, H. contortus campaign | shares compounds with hcDAF-12 act | HEK293 Gal4-LXR tk-luc reporter, 24 h; normalized: DMSO 0%, positive control 100% | activation, % at 6.8 µM | 3,400 tested, under 10 active;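 active = mean percent activation of the reporter above a cutoff set as the average over tested compounds plus their standard deviation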
Target sequence (P55055 whole entry, looked up, the tested form may be a part): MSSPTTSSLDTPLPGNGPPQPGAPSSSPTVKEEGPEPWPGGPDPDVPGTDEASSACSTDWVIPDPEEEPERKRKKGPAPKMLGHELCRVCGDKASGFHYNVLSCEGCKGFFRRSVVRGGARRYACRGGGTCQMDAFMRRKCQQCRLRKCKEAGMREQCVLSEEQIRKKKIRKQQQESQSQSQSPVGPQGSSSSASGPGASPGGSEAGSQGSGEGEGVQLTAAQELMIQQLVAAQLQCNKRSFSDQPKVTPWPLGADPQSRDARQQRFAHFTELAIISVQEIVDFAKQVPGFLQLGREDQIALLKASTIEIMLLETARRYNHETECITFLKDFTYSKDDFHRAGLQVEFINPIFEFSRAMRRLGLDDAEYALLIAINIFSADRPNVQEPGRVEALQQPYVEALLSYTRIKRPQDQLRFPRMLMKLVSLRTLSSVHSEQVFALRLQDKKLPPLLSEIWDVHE
hcDAF12 ag: H. contortus DAF-12 receptor agonists, confirmation, cell-based, luminescence, HEK293, lit1-tk-luc, triplicate; shares compounds with hcDAF-12 act; HEK293 hcDAF-12 lit1-tk-luc reporter; % of Δ7-dafachronic acid response; activation, % at 6.8 µM; 61% of 3,400 active;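 active = mean activation across triplicate tests above the threshold derived from the earlier primary screen, cut at about 5.5% in these data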
A number is an active result; - = inactive; . = no result given; ! = not active in a repeat.

SMILES	hcDAF-12 act	DAX1 inh-1	GAA850 FXN act	ssDAF12 agonist	hgDAF12 agonist	DAX1 inh-2	LXRb hcDAF ctr	hcDAF12 ag
CN(C(=O)[C@@H](C1CC1)[C@@H](O)c1ccc2ccccc2c1)c1ccccc1	-	.	.	-	-	-	.	.
Cc1cccc(/N=C/c2c(O)[nH]c3ccccc23)n1	10.5	-	-	1.2	12.0	-	-	9.2
c1nc(NCC2CCCCO2)c2cc(-c3ccc4c(c3)OCO4)ccc2n1 (configuration not stated)	6.9	.	.	-	-	.	-	-
O=C(c1ccc2nc(N3CCOCC3)sc2c1)N1CCCC1	-	-	-	-	-	-	.	.
Clc1ccccc1-c1nc(-c2cccnc2)no1	8.1	-	-	1.3	-	-	-	8.1
Cn1cc(/C=N\NC(=O)c2cccs2)c2ccccc21	6.8	6.1	-	-	13.0	-	-	-
Cc1cccc(N2CN=c3s/c(=C\c4ccccn4)c(=O)n3C2)c1	10.1	-	-	-	-	-	-	-
CCN1CCCC1CNC(=O)c1cc2cc(F)ccc2[nH]1 (configuration not stated)	11.2	-	-	1.2	-	-	-	5.9
Clc1ccccc1-c1nc(-c2ccncc2)no1	7.2!	-	-	-	-	-	-	-
COC(=O)[C@]12C[C@H](CC(=O)NCc3ccc(OC)c(OC)c3)C(=O)N(CCC3=CCCCC3)C1=C[C@H](C(C)C)O[C@@H]2C1CC1	-	.	.	-	-	-	.	.
Cc1cccc(C(=O)NNC(=O)c2ccc(Cl)cc2)c1O	7.1	-	-	-	-	-	-	5.9
COc1ccc(C2=CC(=O)CC(C)(C)C2=O)cc1	-	.	.	-	-	-	.	.
CCCCCCCCN1C(=O)[C@@H](CC(=O)NCCC(C)C)C[C@@]2(C(=O)OC)C1=C[C@H](COCc1ccccc1)O[C@@H]2C	-	.	.	-	-	-	.	.
CN(C)C(=O)NCCCC#Cc1ccccc1	-	.	.	-	-	-	.	.
Cc1cccc(C(=O)N[C@H]2CC[C@@]34CCCN3C(=O)CCC[C@H]4[C@H]2C)c1	-	.	.	-	-	.	.	.
COc1ccc2c(C(=O)CN3CCSCC3)c[nH]c2c1	6.6	-	-	-	-	-	-	-
Cn1c(/C(C#N)=C(\O)c2ccc(Cl)s2)nc2ccccc21	8.0	-	-	-	-	-	-	8.3
O=C(NC1=NCCS1)c1sc2cc(F)ccc2c1Cl	9.4	-	-	1.3	11.1	-	-	15.3
CC(=O)Oc1ccc(C(=O)Nc2ccc3c(c2)OCCO3)cc1	9.1	-	-	-	11.2	-	-	8.5
O=C(Nc1cccnc1)c1ccccc1Oc1ccccc1	-	-	-	-	-	-	.	.
O=C(O)Cc1ccc(N=Nc2c(O)c(C(=O)O)cc3ccccc23)cc1	6.8	-	-	-	-	-	-	-
O=c1cccc2n1Cc1cc3ccccc3nc1-2	14	-	-	-	-	-	-	9.7
CCN(CC)C(=O)c1oc(=O)c2ccccc2c1-c1ccc(C)cc1	-	.	.	-	-	-	.	.
O=C(Nc1ccc2c(c1)OCCO2)C(=O)NC1CC1	6.8	-	-	-	-	-	-	-
CC(=O)N/N=c1\sc2ccccc2n1C	-	-	-	-	-	-	.	.
SMILES	hcDAF-12 act	DAX1 inh-1	GAA850 FXN act	ssDAF12 agonist	hgDAF12 agonist	DAX1 inh-2	LXRb hcDAF ctr	hcDAF12 ag
C#CCNC(=O)C[C@H]1C[C@@]2(C(=O)OC)C(=C[C@H](C3CCCC3)O[C@@H]2C)N(CCc2ccc(OC)c(OC)c2)C1=O	-	.	.	-	-	-	.	.
CC/C(=N\NC(=O)C1CCCC1)c1cccc(Br)c1	6.8	-	-	1.8	-	-	-	-
C=CCn1c(SCC(=O)N2CCN(c3ccccc3)CC2)nc2c([nH]c3ccccc32)c1=O	9.4	-	-	-	-	-	-	-
COc1ccc(Cc2c(-c3ccc(C)cc3)nc3cc(C)c(Br)c(C)n23)c(C)c1	11.1	.	.	2.1	10.8	-	-	6.1
Cc1ccc(OCC(=O)NC(=S)Nc2ccccn2)c(Br)c1	-	-	-	-	-	-	.	.
COc1ccccc1Nc1ncc(-c2cccs2)s1	10.7	-	-	1.3	-	-	-	15.1
COc1cc(NC(=O)NC2CCCCN(Cc3cccc(Cl)c3)C2=O)cc(OC)c1 (configuration not stated)	-	.	.	-	-	-	.	.
O=C(NC1=N[C@@]2(C=C3CCCCC3n3c(=O)n(-c4ccccc4)c(=O)n32)[C@H](Cc2ccccc2)N1Cc1ccccc1)c1ccccc1 (some centres not stated)	-	.	.	-	-	-	.	.
CC(=O)Nc1cccc(C(=O)N/N=C/c2c[nH]c3ccccc23)c1	8.5	-	-	0.9	-	-	-	-
c1ccc(-c2nc3c(ccc4ccccc43)[nH]2)nc1	8.9	-	-	-	11.8	-	-	8.1
CC(C)C(OC(=O)c1cccs1)C(=O)NCc1ccccc1 (configuration not stated)	-	-	-	-	-	-	.	.
NS(=O)(=O)c1ccc(CCNC(=O)c2ccc3ccccc3n2)cc1	6.8	-	-	-	-	-	-	8.5
Cn1ncc(Cl)c1C(=O)Nc1nc2ccc(Cl)cc2s1	8.5	-	-	1.1	12.2	-	-	10.2
COc1ccc2nc(N3C(=O)CNC3=S)sc2c1	8.4	-	-	-	-	-	-	-
Oc1c(Br)cc(Br)cc1C=Nc1ccc2c(c1)OCCO2	-	-	-	-	-	-	.	.
COc1ccccc1-c1nnc(SCC(=O)N2CCOCC2)o1	10.2	-	-	1.1	-	-	-	11.1
O=C1N[C@@H](Cc2ccccc2)C(=O)N2[C@H]1C[C@]1([C@]34C[C@H]5C(=O)N[C@@H](Cc6ccccc6)C(=O)N5[C@H]3N(S(=O)(=O)c3ccccc3)c3ccccc34)c3ccccc3N(S(=O)(=O)c3ccccc3)[C@H]21	-	-	-	-	-	-	.	.
COc1ccc(C2=Nc3ccccc3N(C(=O)c3ccc(C(F)(F)F)cc3)C2C(=O)Nc2ccc3c(c2)OCCO3)cc1 (configuration not stated)	-	.	.	-	-	-	.	.
CN(C(=O)c1cn(C)c2ccccc12)c1ccc(Oc2cccnc2)cc1	-	.	.	-	-	-	.	.
CCN(C(=O)CSc1ncccc1C(=O)Oc1cccc([N+](=O)[O-])c1)c1cccc(C)c1	-	-	-	-	-	-	.	.
C(=C\c1ccco1)/c1nc2ccccc2[nH]1	7.3	-	-	-	-	-	-	9.4
